Measurements reported in PubChem BioAssay AID1159580 (chemical genetic matrix, 2015).
Screen size: about 5,500 compounds; about 2,000 (36%) were called active. Inconclusive results (about 18%) are left out. Cut-off read from the data, not from the text of the source: active = normalized growth mostly below about 0.91 (no sharp cut-off); inconclusive = no clear call, values can overlap the other calls; inactive = mostly above about 0.92. The list shows a part of the results.

Test: chemical genetic growth profiling, strain panel (AID 1159580);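 note: tested at 20 µM; growth read once vehicle control cultures reached saturation at 30 °C; 1 = growth at the plate median or of vehicle wells; lower values mean less growth of the strain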
Settings: S. cerevisiae deletion strains, growth OD
[1] = locus YAR019C, strain CDC15, active compounds read low
[2] = locus YBL105C, strain PKC1, active compounds read low
[3] = locus YBR135W, strain CKS1, active compounds read low
[4] = locus YBR136W, strain MEC1, active compounds read low
[5] = locus YBR160W, strain CDC28, active compounds read low
[6] = locus YDL017W, strain CDC7, active compounds read low
[7] = locus YDL028C, strain MPS1, active compounds read low
[8] = locus YDL101C, strain DUN1, active compounds read low
[9] = locus YDL108W, strain KIN28, active compounds read low
[10] = locus YDL132W, strain cdc53, active compounds read low
[11] = locus YDL214C, strain PRR2, active compounds read low
[12] = locus YDR052C, strain DBF4, active compounds read low
[13] = locus YDR226W, strain ADK1, active compounds read low
[14] = locus YDR477W, strain SNF1, active compounds read low
[15] = locus YER123W, strain YCK3, active compounds read low
[16] = locus YER133W, strain GLC7, active compounds read low
[17] = locus YFL009W, strain cdc4, active compounds read low
[18] = locus YFL029C, strain CAK1, active compounds read low
[19] = locus YFR003C, strain YPI1, active compounds read low
[20] = locus YFR019W, strain FAB1, active compounds read low
[21] = locus YFR028C, strain CDC14, active compounds read low
[22] = locus YGR040W, strain KSS1, active compounds read low
[23] = locus YGR052W, strain FMP48, active compounds read low
[24] = locus YGR092W, strain DBF2, active compounds read low
[25] = locus YHR030C, strain SLT2, active compounds read low
[26] = locus YHR079C, strain IRE1, active compounds read low
[27] = locus YHR082C, strain KSP1, active compounds read low
[28] = locus YHR205W, strain SCH9, active compounds read low
[29] = locus YIL147C, strain SLN1, active compounds read low
[30] = locus YJL095W, strain BCK1, active compounds read low
[31] = locus YJL128C, strain PBS2, active compounds read low
[32] = locus YJL157C, strain FAR1, active compounds read low
[33] = locus YJR016C, strain ILV3, active compounds read low
[34] = locus YJR066W, strain TOR1 (second series), active compounds read low
[35] = locus YJR066W, strain TOR1, active compounds read low
[36] = locus YKL048C, strain ELM1, active compounds read low
[37] = locus YKL067W, strain YNK1, active compounds read low
[38] = locus YKL101W, strain HSL1, active compounds read low
[39] = locus YKL193C, strain SDS22, active compounds read low
[40] = locus YKL203C, strain TOR2, active compounds read low
[41] = locus YLR113W, strain HOG1, active compounds read low
[42] = locus YLR133W, strain CKI1, active compounds read low
[43] = locus YLR403W, strain SFP1, active compounds read low
[44] = locus YML070W, strain DAK1, active compounds read low
[45] = locus YMR001C, strain CDC5, active compounds read low
[46] = locus YMR205C, strain PFK2 (second series), active compounds read low
[47] = locus YMR277W, strain FCP1, active compounds read low
[48] = locus YNL006W, strain LST8, active compounds read low
[49] = locus YNL020C, strain ARK1, active compounds read low
[50] = locus YNL161W, strain CBK1, active compounds read low
[51] = locus YNL183C, strain NPR1, active compounds read low
[52] = locus YNL207W, strain RIO2, active compounds read low
[53] = locus YNL222W, strain SSU72, active compounds read low
[54] = locus YNL307C, strain MCK1 (second series), active compounds read low
[55] = locus YOL078W, strain AVO1, active compounds read low
[56] = locus YOL136C, strain PFK27, active compounds read low
[57] = locus YOR061W, strain CKA2, active compounds read low
[58] = locus YOR119C, strain RIO1, active compounds read low
[59] = locus YOR231W, strain MKK1, active compounds read low
[60] = locus YOR329C, strain SCD5, active compounds read low
[61] = locus YPL031C, strain PHO85, active compounds read low
[62] = locus YPL153C, strain RAD53, active compounds read low
[63] = locus YPL204W, strain HRR25, active compounds read low
[64] = locus YPL209C, strain IPL1, active compounds read low
[65] = locus YPL256C, strain CLN2, active compounds read low
[66] = locus YPR025C, strain CCL1, active compounds read low
[67] = locus YPR106W, strain ISR1, active compounds read low
[68] = locus YPR111W, strain DBF20, active compounds read low
[69] = strain NNK1, active compounds read low
[70] = strain TSCII, active compounds read low

Measured: normalized growth

Cc1c(C)c(C)c(C(=O)c2ccc(N=Cc3cc(Cl)cc(Cl)c3O)cc2)c(C)c1C
inactive: [1] 0.929 | [2] 0.934 | [3] 0.94 | [4] 0.925 | [5] 0.944 | [6] 0.926 | [7] 0.941 | [8] 0.949 | [9] 0.944 | [10] 0.926 | locus YDR054C, strain cdc34, active compounds read low 0.918 | [13] 0.923 | [17] 0.922 | [18] 0.932 | [19] 0.922 | [21] 0.941 | [23] 0.605 | [27] 0.631 | [29] 0.926 | [31] 0.927 | [33] 0.944 | [38] 0.735 | [39] 0.93 | [45] 0.938 | [47] 0.929 | [48] 0.938 | [50] 0.925 | [51] 0.655 | [52] 0.937 | [53] 0.94 | [55] 0.94 | [60] 0.921 | [64] 0.925 | [66] 0.937 | [67] 0.938 | [68] 0.941 | [69] 0.939 | [70] 0.925
active: [11] 0.681 | [12] 0.904 | [14] 0.573 | [15] 0.464 | [16] 0.527 | [20] 0.625 | [22] 0.63 | [24] 0.239 | [25] 0.262 | [26] 0.338 | [28] 0.509 | [30] 0.233 | [32] 0.503 | [34] 0.6 | [35] 0.458 | [36] 0.55 | [37] 0.663 | [40] 0.662 | [41] 0.585 | [42] 0.523 | [43] 0.459 | [44] 0.502 | [46] 0.645 | [49] 0.469 | [54] 0.503 | [56] 0.382 | [57] 0.493 | [58] 0.663 | [59] 0.446 | [61] 0.583 | [62] 0.504 | [63] 0.483 | [65] 0.403

CC(=O)c1ccc(Cl)c(N=Cc2cc(Cl)cc(Cl)c2O)c1
inactive: [1] 0.94 | [2] 0.948 | [3] 0.953 | [4] 0.941 | [5] 0.937 | [6] 0.944 | [7] 0.91 | [8] 0.932 | [9] 0.935 | [10] 0.958 | [12] 0.963 | [13] 0.948 | [17] 0.928 | [18] 0.934 | [19] 0.933 | [21] 0.939 | [29] 0.926 | [31] 0.9 | [33] 0.967 | [39] 0.941 | [45] 0.936 | [47] 0.92 | [48] 0.947 | [50] 0.955 | [52] 0.947 | [53] 0.923 | [55] 0.926 | [60] 0.953 | [64] 0.95 | [66] 0.959 | [67] 0.952 | [68] 0.931 | [69] 0.948 | [70] 0.905
active: [11] 0.303 | [14] 0.289 | [15] 0.151 | [16] 0.354 | [20] 0.222 | [22] 0.339 | [23] 0.253 | [24] 0.139 | [25] 0.159 | [26] 0.148 | [27] 0.227 | [28] 0.199 | [30] 0.139 | [32] 0.23 | [34] 0.341 | [35] 0.175 | [36] 0.441 | [37] 0.227 | [38] 0.308 | [40] 0.399 | [41] 0.192 | [42] 0.274 | [43] 0.186 | [44] 0.184 | [46] 0.304 | [49] 0.247 | [51] 0.246 | [54] 0.209 | [56] 0.197 | [57] 0.198 | [58] 0.32 | [59] 0.123 | [61] 0.269 | [62] 0.197 | [63] 0.247 | [65] 0.197
